Screening data as filed in PubChem BioAssay.
tim23-1 inh: inhibits growth of tim23-1 mutant yeast; S. cerevisiae tim23-1 growth, BacTiter-Glo luminescence, 24 h; inhibition, % at 20 µM; 1.3% of 330,000 active; AID 463212;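 active = growth inhibition of the mutant yeast at or above 50%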;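 note: temperature-sensitive mutant grown at 25 °C; plate controls were DMSO-treated mutant yeast for no effect and medium wells lacking yeast for full effect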
PfHsp90 yeast 2: inhibits growth of yeast expressing Plasmodium falciparum Hsp90. S. cerevisiae expressing PfHsp90, BacTiter-Glo ATP, 48 h; yeast lacking PDR1 and PDR3 efflux regulators. inhibition, % at 9.4 µM. 0.32% of 310,000 active. AID 504621;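 active = every replicate shows inhibition above about 80%, whatever the replicate mean, limit read from the data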;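 note: 0% = DMSO neutral controls and 100% = 20 µM radicicol positive controls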
TIM10 inh: growth inhibitors of TIM10 yeast strain; S. cerevisiae TIM10 strain growth, BacTiter-Glo luminescence, 24 h; inhibition, % at 10 µM; 1.4% of 330,000 active; AID 463195;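 active = inhibition of 40% or more at the single tested concentration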;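 note: wild-type TIM10 isogenic control strain grown at permissive 25 °C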
V-ATPase pHluor: alters yeast V-ATPase proton transport. 0.37% of 350,000 active. S. cerevisiae, pHLuorin cytosolic pH fluorescence. response, % at 10 µM; in the data active = response mostly above about 7.3%, no sharp cut-off; inactive = mostly below about 5.4%; note: actives read high
tim10-1 inh: tim10-1 yeast growth inhibition. S. cerevisiae tim10-1 ts strain growth, BacTiter-Glo, 24 h. inhibition, % at 20 µM. 2.2% of 330,000 active. AID 463190;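 active = inhibition of at least 40%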;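 note: mutant grown at 25 °C; 0% = DMSO wells with yeast and 100% = wells holding no yeast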
tim10-1 conf: tim10-1 yeast growth inhibition, confirmed | shares compounds with tim10-1 inh | S. cerevisiae tim10-1 ts strain growth, BacTiter-Glo, 24 h | inhibition, % at 20 µM | 56% of 7,400 active;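 active = inhibition of yeast growth at or above a set limit in either of two repeat tests at 20 µM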;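 note: tim10-1 mutant grown at permissive 25 °C to find synthetic lethal compounds; 0% = DMSO yeast wells and 100% = medium wells without yeast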
tim10 confirm: TIM10 yeast growth inhibition, confirmed; shares compounds with TIM10 inh; S. cerevisiae tim10 strain growth, BacTiter-Glo luminescence, 24 h; inhibition, % at 10 µM; 63% of 4,600 active;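 active = inhibition of yeast growth at or above a set limit in either of two replicates at 10 µM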;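 note: this counterscreen used the strain with wild-type TIM10; 0% = yeast with DMSO and 100% = medium wells lacking yeast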
tim23-1 conf: confirmation of tim23-1 mutant yeast growth inhibitors. inhibition, % at 20 µM. shares compounds with tim23-1 inh. 83% of 4,400 active. S. cerevisiae tim23-1 growth, BacTiter-Glo luminescence, 24 h. AID 463218;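 active = inhibition above about 39% in either of two replicate wells at 20 µM, limit read from the data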;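 note: temperature-sensitive tim23-1 mutant grown at 25 °C; 0% = DMSO wells with yeast and 100% = medium wells without yeast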
* marks the source's active call; other numbers are inactive results; x = not tested or not shown. Most compounds without a hit are left out; they make up all but 3.7% or so of the library.

SMILES | tim23-1 inh | PfHsp90 yeast 2 | TIM10 inh | V-ATPase pHluor | tim10-1 inh | tim10-1 conf | tim10 confirm | tim23-1 conf
COc1cc(NC(=O)[C@H]2CCCN2S(=O)(=O)c2cccc3cccnc23)cc(OC)c1OC | 5 | -10 | -1 | 0 | -17 | x | x | x
CC(=O)Nc1cccc(-c2nnc3c4ccccc4c(C)nn23)c1 | 11 | x | 9 | x | 17 | x | x | x
Cc1ccc(N=c2ssnc2Cl)cc1 | 66* | 93* | 27 | 4 | 64* | 63* | x | 90*
O=C(COC(=O)c1cc(Cl)cc(Cl)c1)NCCN1C(=O)CSC1=O | 6 | -15 | 9 | 4 | 13 | x | x | x
CCOCCCn1c(=NC(=O)c2cccs2)c(C#N)cc2c(=O)n3ccccc3nc21 | -4 | 8 | 5 | -1 | 0 | x | x | x
CCOc1ncccc1C(=O)OCc1csc(CC(=O)Nc2ccccc2C)n1 | 21 | x | -4 | -2 | -4 | x | x | x
Cc1ccc(Nc2cc(C)nn2-c2nc(C)cc(C)n2)cc1 | 53* | -25 | 44* | -1 | 47* | 25 | -25 | 47*
O=C1C(=O)N(c2ccc(O)cc2)C(c2ccccc2[N+](=O)[O-])/C1=C(\O)c1ccccc1 (configuration not stated) | 18 | 1 | 31 | 2 | 12 | x | x | x
CC(=O)Nc1ccc2nc(-c3cccn3C)[nH]c2c1 | -5 | -1 | 9 | -3 | -4 | x | x | x
CN(C(=O)COC(=O)c1ccc(Br)c([N+](=O)[O-])c1)c1c(N)n(Cc2ccccc2)c(=O)[nH]c1=O | -3 | -10 | 6 | -1 | 3 | x | x | x
Cc1cc(C)nc(/N=c2/ssnc2Cl)c1 | 91* | x | 77* | 1 | 81* | 83* | 95* | 68*
S=C(N/N=C/c1cccs1)NC1CC2CCC1C2 (configuration not stated) | 72* | 5 | 50* | 3 | 48* | 46* | 60* | 58*
O=C1/C(=C\c2ccccn2)SC(=S)N1Nc1ncc(C(F)(F)F)cc1Cl | 64* | -5 | 59* | 6 | 64* | 57* | 47* | 33
COc1ccc(-n2cccc2/C=C/[N+](=O)[O-])cc1 | 83* | -14 | 59* | 6 | 62* | 53* | -9 | 73*
O=C(Nc1ccc(Cl)cc1)c1nc[nH]c1C(=O)NCCCNC(=O)c1[nH]cnc1C(=O)Nc1ccc(Cl)cc1 | 28 | x | 12 | x | -1 | x | x | x
O=C(Sc1cccc2cccnc12)c1ccccc1Br | 89* | 16 | 53* | -1 | 56* | 72* | 74* | 67*
CN=c1scc(-c2cccs2)n1/N=C/c1ccc(O)c(O)c1O | 71* | 10 | 32 | -1 | 42* | 19 | x | 84*
O=C(c1ccc([N+](=O)[O-])o1)N1CCOCC1 | 24 | -9 | 8 | -1 | -3 | x | x | x
S=C(Nc1ccc2nsnc2c1)NC1CCCCC1 | 53* | -8 | 54* | 11 | 53* | 33* | 22 | 57*
CCC(=O)Oc1oc(-c2ccccc2)nc1C=Nc1ccccc1OC | 53* | 3 | 40 | -4 | 50* | 36* | x | 70*
CC(=O)n1cc(N(C(=O)CCl)c2ccc(Cl)cc2)c2ccccc21 | 64* | x | 34 | 1 | 48* | 46* | x | 41*
CNC(=O)c1c(NC(=O)C2=COCCO2)sc2c1CCC(C)C2 (configuration not stated) | 56* | -25 | 31 | -2 | 51* | 23 | x | 50*
COc1cc(NC(=O)c2cc(-c3ccccc3)on2)cc(OC)c1OC | 32 | -3 | 20 | -2 | 3 | x | x | x
CCOC(=O)C1CCCN(C(=O)c2cc3cc4ccc(OC)cc4nc3o2)C1 (configuration not stated) | 35 | -17 | -4 | -2 | 32 | x | x | x
CCCC(=O)Nc1cc(OC)c(C(=O)OC)cc1Cl | 16 | x | 1 | -1 | 7 | x | x | x
SMILES | tim23-1 inh | PfHsp90 yeast 2 | TIM10 inh | V-ATPase pHluor | tim10-1 inh | tim10-1 conf | tim10 confirm | tim23-1 conf
CCC(=O)NC(c1cc(Cl)c2cccnc2c1O)C1CC1 (configuration not stated) | 58* | 4 | 10 | -3 | 40* | 19 | x | 58*
O=C(Cc1ccc(Br)cc1)NCCc1ccc(Cl)cc1Cl | 18 | -17 | 12 | -3 | 10 | x | x | x
C=C(C)C(=O)OC1(C(F)(F)F)Oc2cc(C)ccc2NC1=O (configuration not stated) | 66* | x | 48* | 5 | 56* | 52* | 41* | 78*
O=C(NCCO)c1ccc2c3n(nc2c1)-c1ccc(Cl)cc1CO3 | -5 | 6 | 1 | -1 | 10 | x | x | x
O=S(=O)(Nc1cccc(S(=O)(=O)N2CCCC2)c1)c1cccc(Br)c1 | 3 | -7 | 2 | -4 | -5 | x | x | x
CCN1CCN(CC(=O)Nc2ccc3c(c2)OCCO3)C(=O)C1=O | -7 | 0 | 4 | 3 | -6 | x | x | x
N#C/C(=C\c1cccc([N+](=O)[O-])c1)C(=O)NCC1CCCO1 (configuration not stated) | 77* | 7 | 57* | -1 | 57* | 52* | 45* | 72*
c1ccc(-c2noc(-c3ccc4c(c3)OCO4)n2)nc1 | 52* | 69 | 34 | 2 | 49* | 40* | x | 60*
Cc1c(C)n(CC(O)CN2C(=O)c3ccccc3S2(=O)=O)c2ccccc12 (configuration not stated) | 74* | -11 | 43* | 1 | 66* | 65* | 49* | 89*
O=C1Nc2ccccc2/C1=C\C(=O)c1ccccc1 | 88* | 1 | 82* | -4 | 52* | 52* | 93* | -43
Clc1cccc(N/N=C(\Cc2nc3ccccc3[nH]2)c2ccccc2)c1 | 64* | 0 | 56* | -2 | 40* | -12 | 8 | 14
S=C(NCc1cccnc1)Nc1ccc(Oc2ccc(Cl)cc2)cc1 | 29 | 19 | 29 | -5 | 32 | x | x | x
Cc1ccc(C)c(/C=C2\N=C(c3ccccc3F)OC2=O)c1 | 53* | 0 | 46* | -3 | 40* | 57* | 53* | 54*
COc1cccc(NC(=O)CN(C)C(=O)CCCc2nc3ccccc3c(=O)[nH]2)c1 | 0 | -8 | 2 | 1 | 4 | x | x | x
O=C(/C=C\c1cccs1)c1c(O)ccc2ccc(=O)oc12 | 78* | -25 | 75* | 6 | 75* | 81* | 75* | 69*
Cc1noc(/C=C/c2ccccn2)c1[N+](=O)[O-] | 62* | -56 | 51* | 0 | 53* | 62* | 58* | 54*
COc1cc([N+](=O)[O-])cc(/C=N/NC(=O)Cn2nccc2C)c1O | 2 | -54 | 8 | -3 | 1 | x | x | x
CCOc1ncccc1C(=O)Nc1ccc(OC)c(S(=O)(=O)N2CCOCC2)c1 | 16 | x | 5 | -3 | 13 | x | x | x
CC(O)[C@H]1CNCCN1CC1(c2ccccc2)CC1 (some centres not stated) | 12 | 7 | -8 | 2 | 5 | x | x | x
